Each structure is given as a SMILES string. Inconclusive results are not listed. A structure can be active in one record and inactive in another. Active and inactive are the calls of the source. The call rests on the fitted dose curve.
On the % scale 0 is the no-effect control and ±100 the full control effect; potency means the concentration at half of the fitted maximal effect.

This assay can be described thus: qHTS assay to identify small molecule agonists of the hypoxia (HIF-1) signaling pathway - cell viability counter screen (AID 1224844). Further: nearly all actives have a fitted effect of over 50% in size. Particulars: HRE-bla ME-180 viability, CellTiter-Glo luminescence, 17 h; series mostly up to 76.8 µM; activity change, negative = cytotoxicity: at the top concentration. Put shortly: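 CellTiter-Glo luminescence read-out, 30 min RT, taken in the same wells as the beta-lactamase HRE reporter assay; HRE-bla ME-180 cells, 0.5% dialyzed FBS, 17 hr compound treatment at 37C, 5% CO2.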
In the case of `CCCCCCCCCCCCCCCC[N+](C)(C)CCN(Cc1ccc(OC)cc1)c1ncccn1`, the Potency is 21.3 µM (active).

Consider `O=C(Oc1cccc2cccnc12)c1ccccc1`, for which the Potency was 7.56 µM (active).

For `O=C(Nc1cccc(C(F)(F)F)c1)c1cc(Br)cc(Br)c1O`, the Potency is 19.5 µM (active).

Regarding `OCCN1CCN(CC/C=C2/c3ccccc3Sc3ccc(C(F)(F)F)cc32)CC1`, the Potency was 21.3 µM (active).

With `O=C(O)c1cc(O)c2c(c1)C(=O)c1cccc(O)c1C2=O`, the “activity change, negative = cytotoxicity” value was 5.32% (inactive).

`Oc1ccc(Cl)cc1Sc1cc(Cl)ccc1O`: the Potency is 26.8 µM (active).

Consider `CCCCCCCCCOC(=O)c1ccc(O)cc1`, for which the Potency is 54.2 µM (active).

On to `N=C1N=C(N)c2cc3ccccc3cc21`, for which the Potency is 15.5 µM (active).

Take `CCCCCCCCS(=O)C(C)Cc1ccc2c(c1)OCO2` (stereo not drawn): the “activity change, negative = cytotoxicity” value was -28% (inactive).

On to `CCCCCCCC[N+](CCCCCCCC)(CCCCCCCC)CCCCCCCC`, for which the Potency is 13.8 µM (active).

As to `CCCCCCCCCCCCCCCC(=O)OC[C@H](O)[C@H]1OC(=O)C(O)=C1O`, the Potency was 54.9 µM (active).

Consider `O=[N+]([O-])c1cc([N+](=O)[O-])c2ccc(S(=O)(=O)O)cc2c1O`, for which the “activity change, negative = cytotoxicity” value was -4.28% (inactive).

In the case of `CN(C)c1ccc(SC#N)cc1`, the “activity change, negative = cytotoxicity” value was -13.3% (inactive).

As to `c1cc(C(c2ccc(OCC3CO3)cc2)c2ccc(OCC3CO3)cc2)ccc1OCC1CO1` (stereo not drawn), the “activity change, negative = cytotoxicity” value is 21.7% (inactive).

`CCOc1nc2cccc(C(=O)OC(C)OC(=O)OC3CCCCC3)c2n1Cc1ccc(-c2ccccc2-c2nn[nH]n2)cc1` (stereo not drawn): the Potency is 19.5 µM (active).

As for `CCCC/C=C/CCCCO`, the “activity change, negative = cytotoxicity” value was 11.7% (inactive).

Take `Nc1ccc2cc(S(=O)(=O)O)cc(O)c2c1N=Nc1ccccc1C(F)(F)F`: the “activity change, negative = cytotoxicity” value was -4.39% (inactive).

For `NC(=NCCCCCCN=C(N)/N=C(\N)Nc1ccc(Cl)cc1)/N=C(\N)Nc1ccc(Cl)cc1`, the Potency was 24.4 µM (active).

For `Cc1nc(-c2ccc3c(c2)CCN(CCC2CCC(NC(=O)/C=C/c4ccc(F)cc4)CC2)CC3)no1` (stereo not drawn), the “activity change, negative = cytotoxicity” value was 0.964% [at 35.3 µM] (inactive).

Take `C/C=C1/C(=O)C[C@H]2[C@@H]3CCC4=CC(=O)CC[C@]4(C)[C@H]3CC[C@]12C`: the “activity change, negative = cytotoxicity” value was 2.04% (inactive).

Consider `CC[C@H](c1ccc(O)cc1)[C@@H](CC)c1ccc(O)cc1`, for which the Potency is 54.9 µM (active) and inactive.

Take `CNC(=O)c1ccccc1`: the “activity change, negative = cytotoxicity” value is 6.67% (inactive).

With `O=c1c(-c2ccccc2)c1-c1ccccc1`, the Potency is 13.4 µM (active).

Values taken from PubChem BioAssay (Tox21).
